The list is not random: actives were taken first. Their share in the collection is about 11%.
USP28 inh – inhibitors of human USP28 deubiquitinase | 3% of 47,000 active | purified USP28, Ub-rhodamine cleavage fluorescence, 30 min | AID 1645857, 2021 | Ubiquitin carboxyl-terminal hydrolase 28 (Homo sapiens), Q96RU2 | inhibition, % at 25 µM
USP17 inh – inhibitors of human USP17 deubiquitinase. purified USP17, Ub-rhodamine cleavage fluorescence, 3 h. inhibition, % at 50 µM. 6.5% of 47,000 active
USP30 block – inhibitors of human USP30 deubiquitinase. Ubiquitin carboxyl-terminal hydrolase 30 (Homo sapiens), Q70CQ3. purified USP30, Ub-rhodamine cleavage fluorescence. inhibition, % at 25 µM. 5.3% of 47,000 active. AID 1645860, 2021
Target sequence (Q70CQ3 whole entry, looked up): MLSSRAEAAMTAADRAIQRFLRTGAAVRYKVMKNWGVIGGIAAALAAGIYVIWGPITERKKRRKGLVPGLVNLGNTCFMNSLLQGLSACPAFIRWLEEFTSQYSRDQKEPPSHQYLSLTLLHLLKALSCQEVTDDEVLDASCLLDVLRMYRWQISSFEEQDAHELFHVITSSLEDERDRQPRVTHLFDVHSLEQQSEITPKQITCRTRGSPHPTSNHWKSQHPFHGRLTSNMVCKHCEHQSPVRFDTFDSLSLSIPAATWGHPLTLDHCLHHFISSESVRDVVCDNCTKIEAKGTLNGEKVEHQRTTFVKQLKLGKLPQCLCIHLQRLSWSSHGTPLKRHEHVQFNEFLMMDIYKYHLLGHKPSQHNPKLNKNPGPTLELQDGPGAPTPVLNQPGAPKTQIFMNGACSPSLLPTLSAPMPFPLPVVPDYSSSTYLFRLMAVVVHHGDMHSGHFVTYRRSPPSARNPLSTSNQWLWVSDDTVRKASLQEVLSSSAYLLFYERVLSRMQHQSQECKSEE
Numbers without * were called inactive. No stated cut-off is given here; in the data, active means inhibition above about 30%; inactive means the rest.

`CCc1cccc(NC(=O)Cn2c(-c3nc(C)no3)cccc2=O)c1` gave USP28 inh 19, USP17 inh -15 and USP30 block 8.
`CCCc1nc2sc3c(NC4CCCCC4)ncnc3c2c2c1CCC2` gave USP28 inh 75*, USP17 inh 12 and USP30 block 23.
`COc1cccc(C(=O)Nc2cc(-c3cccnc3)no2)c1` gave USP28 inh -2 and USP30 block 3.
For Cc1nccnc1CCC1COCCN1C(=O)c1ccc2n[nH]nc2c1 (configuration not stated) the results were USP28 inh 7, USP17 inh 5 and USP30 block 31*.
`Cc1cc(C)c(C#N)c(Sc2ncc(C#N)c(N)n2)n1` gave USP28 inh 1, USP17 inh 7 and USP30 block -14.
Screening O=C(Cn1cnc2ccccc2c1=O)c1c[nH]c2ccccc12 returned USP28 inh 32*, USP17 inh 47* and USP30 block 44*.
`CC(C)c1nc(SCc2nc3ccccc3c(=O)n2-c2ccccc2)c2ccccc2n1` gave USP28 inh -10, USP17 inh 9 and USP30 block -6.
O=C(CCc1ccccc1)N1CCN(c2cc(-c3cccnc3)[nH]n2)CC1 was read as USP28 inh 14, USP17 inh 16 and USP30 block 30*.
Screening CN(C)CCN1C(=O)C(O)=C(C(=O)c2cc3ccccc3o2)C1c1ccco1 (configuration not stated) returned USP28 inh -8, USP17 inh -3 and USP30 block -6.
For O=C(c1ccc(F)cc1)N1CCCC1c1ccnc(Nc2cnccn2)n1 (configuration not stated) the results were USP28 inh 1, USP17 inh 3 and USP30 block -4.
Cn1cc(C(=O)Nc2ccccc2F)c2[nH]c(=O)n(-c3ccccc3)c(=O)c21 was read as USP28 inh 10, USP17 inh 3 and USP30 block 5.
Screening COc1ccc(Cl)cc1C(=O)Nc1nnc2n1CCCS2 returned USP28 inh 3, USP17 inh -2 and USP30 block -2.
For O=C(CCc1nc(CSc2nnc(-c3ccncc3)o2)no1)Nc1ccc(F)cc1 the results were USP28 inh -7, USP17 inh -25 and USP30 block -3.
`COc1ccc(S(=O)(=O)Nc2c(C)c(C)cc3c2nc(C)n3Cc2cccc(C)c2)cc1` gave USP28 inh 6, USP17 inh 18 and USP30 block 33*.
Screening CC(C)(C)c1ccc(CCC(=O)Nc2ccc3c(c2)OCCO3)cc1 returned USP28 inh -3, USP17 inh 26 and USP30 block 16.
Screening C=C1CCC[C@]2(C)C[C@H]3OC(=O)C(CN(C)Cc4ccccc4)[C@H]3CC12 (some centres not stated) returned USP28 inh 22, USP17 inh 16 and USP30 block 30*.
O=C(COC(=O)c1cccnc1Nc1cccc(C(F)(F)F)c1)c1cc(F)ccc1F was read as USP28 inh -2, USP17 inh 0 and USP30 block -8.
For CCOc1ccc(CCNC(=O)c2cc(Nc3ccccc3C)nc3ccccc23)cc1OCC the results were USP28 inh 41*, USP17 inh 58* and USP30 block 56*.
For O=C(CCc1ccc2cc[nH]c2c1)NCCN1CCOCC1 the results were USP28 inh -2, USP17 inh 9 and USP30 block 4.
Screening CC1CCN(C(=O)c2cn(-c3ccc(S(=O)(=O)N4CCCC(C)C4)cn3)cn2)CC1 (configuration not stated) returned USP28 inh 2, USP17 inh 8 and USP30 block 16.
Screening CCOC(=O)C1(Cc2cc(-c3ccc(F)cc3)no2)CCN(Cc2ccc(O)cc2)CC1 returned USP28 inh 8, USP17 inh -2 and USP30 block 0.
`COc1ccc(-c2cc3c(=O)n(CC(=O)NCCCN4CCOCC4)ncn3n2)cc1` gave USP28 inh 13, USP17 inh 20 and USP30 block 30.
`COc1ccc(NC(=O)C2C3C=CC4(O3)C2C(=O)N(CCc2ccccc2)C4C(=O)NC2CCCCC2)cc1` (configuration not stated) gave USP28 inh 7, USP17 inh 35* and USP30 block 56*.
Screening O=C(C1CCC1)N1CCc2cc(S(=O)(=O)NCCCN3CCN(c4ccccc4F)CC3)ccc21 returned USP28 inh -3, USP17 inh 8 and USP30 block 13.
For Cc1nn(-c2nc3ccccc3s2)c2c1C(c1c(F)cccc1F)CC(=O)N2 (configuration not stated) the results were USP28 inh 1, USP17 inh 2 and USP30 block 9.
For Cc1ccc(C(=O)Nc2ncc3c(Cl)cccc3n2)cc1 the results were USP28 inh 24, USP17 inh 31* and USP30 block 33*.
`c1ccc(-c2nnn3c2nc(NCC2CCCO2)c2ccccc23)cc1` (configuration not stated) gave USP28 inh -18, USP17 inh -18 and USP30 block -22.
`CC(OC(=O)c1ccc2ncsc2c1)C(=O)Nc1ccccc1` (configuration not stated) gave USP28 inh 7, USP17 inh 6 and USP30 block -26.
`CCNc1nc(SCc2ccc(C)cc2)nc2c1CCCC2` gave USP28 inh 27, USP17 inh 18 and USP30 block 39*.
COc1ccc(CCNC(=O)Cn2cncn2)cc1OC was read as USP28 inh -8, USP17 inh -2 and USP30 block 4.
For COc1ccc(CCNc2nc3c(c(=O)n(C)c(=O)n3C)n2Cc2ccccc2Br)cc1OC the results were USP28 inh 0, USP17 inh -3 and USP30 block 7.
CC(C)NC(=O)N1CCCCCC1C1CCN(Cc2ccc(C(N)=O)cc2)CC1 (configuration not stated) was read as USP28 inh -61, USP17 inh -56 and USP30 block -166.
Screening O=C1N(c2ccccc2)C2CS(=O)(=O)CC2N1c1ccc([N+](=O)[O-])cc1 (configuration not stated) returned USP17 inh 30*.
Screening CCN(CC)c1nc(Nc2ccc(Cl)cc2)c2cnn(C)c2n1 returned USP28 inh 16, USP17 inh -2 and USP30 block -4.
For O=C(COc1cccc(-n2cnnn2)c1)Nc1ccc2c(c1)OCCO2 the results were USP28 inh 50*, USP17 inh 5 and USP30 block 14.
Screening CCCCN1CC(C(=O)Nc2nnc(C(C)(C)CC)s2)CC1=O (configuration not stated) returned USP28 inh -2, USP17 inh -2 and USP30 block -85.
`COc1ccc(NC(=O)CSc2nc3ccccc3c3nc(C)nn23)cc1OC` gave USP28 inh 19, USP17 inh 37* and USP30 block 32*.
O=C(NCCn1ncc2c(=O)n(Cc3cccc(Cl)c3)cnc21)c1ccco1 was read as USP28 inh 13, USP17 inh -1 and USP30 block 16.
